# CendR NRP1 mod = NRP-1/CendR interaction modulation; 360,000 tested, 0.85% active; FAM-RPARPAR peptide binding to NRP-1, fluorescence polarization; AID 602438; O14786; inhibition, % at 25 µM;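 active = inhibition or corrected inhibition above about 18%, plus a signal ratio from 0.5 to 1.5, limit read from the data, passing the limit was not always enough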
# PHOSPHO1 inh = inhibitors of human PHOSPHO1 phosphatase | 290,000 tested, 1.1% active | inhibition, % at 13.3 µM | recombinant PHOSPHO1, absorbance phosphatase assay; in the data active = inhibition above about 60%
# Target sequence (Q8TCT1 whole entry, looked up): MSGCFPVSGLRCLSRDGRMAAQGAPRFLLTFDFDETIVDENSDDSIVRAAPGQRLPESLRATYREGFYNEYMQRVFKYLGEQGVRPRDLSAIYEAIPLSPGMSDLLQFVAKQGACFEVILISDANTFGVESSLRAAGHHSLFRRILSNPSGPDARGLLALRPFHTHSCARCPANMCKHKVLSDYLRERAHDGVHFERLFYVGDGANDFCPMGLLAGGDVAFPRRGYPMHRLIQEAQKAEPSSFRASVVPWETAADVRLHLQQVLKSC
# Rpn11 inh = blocks the human proteasome subunit Rpn11; 360,000 tested, 0.59% active; human 26S proteasome, Ub4-pepOG fluorescence polarization; 20S core pre-blocked with epoxomicin; AID 588493; inhibition, % at 20 µM; O00487;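 active = inhibition at 20 µM, scaled to each plate's controls, above about 33%, limit read from the data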
# Target sequence (O00487 whole entry, looked up): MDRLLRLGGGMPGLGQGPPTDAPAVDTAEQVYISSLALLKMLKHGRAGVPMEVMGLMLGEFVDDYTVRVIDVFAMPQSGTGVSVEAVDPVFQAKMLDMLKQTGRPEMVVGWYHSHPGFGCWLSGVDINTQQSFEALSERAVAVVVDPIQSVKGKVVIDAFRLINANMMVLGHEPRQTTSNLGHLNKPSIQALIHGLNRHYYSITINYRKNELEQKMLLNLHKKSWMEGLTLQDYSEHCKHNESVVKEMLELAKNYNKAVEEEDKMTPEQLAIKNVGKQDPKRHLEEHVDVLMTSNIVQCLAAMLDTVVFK
# CTSL1 counter = blocks F. hepatica cathepsin L1 in PFM18AAP counter-screen | recombinant F. hepatica cathepsin L1, Z-Leu-Arg-MCA fluorescence | inhibition, % at 5.96 µM | 300,000 tested, 0.49% active | AID 1906;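 active = inhibition above the mean of all tested compounds plus 3 SD, set per screening campaign, cut at about 17% in these data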
# HNF4A DNA FP = change in binding of human HNF4 alpha to DNA; HNF4a-FITC DNA binding, fluorescence polarization, 1 h; activity change, % at 10 µM; 360,000 tested, 0.3% active; AID 1224865; in the data active = activity change above about 30%, passing the limit was not always enough
# TPT1 inhibitor = C. albicans TPT1 enzyme inhibition | inhibition, % at 5 µM | 300,000 tested, 0.81% active | recombinant caTPT1, FP RNA substrate dephosphorylation;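 active = inhibition above the mean of all tested compounds plus 3 SD, set per screening campaign, cut at about 24% in these data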
# Numbers stand for hits; 0 = inactive; - = not tested or not shown. The list is not random: actives were taken first. Their share in the collection is about 3.3%.
SMILES,CendR NRP1 mod,PHOSPHO1 inh,Rpn11 inh,CTSL1 counter,HNF4A DNA FP,TPT1 inhibitor
CN1CCC(=NNC(=O)C(=O)Nc2cccc(Br)c2)CC1,0,0,0,0,31,0
Cc1ccc(C)c(S(=O)(=O)NCc2ccc(C(=O)N3CCC(Cc4ccccc4)CC3)cc2)c1,45.4,0,0,0,0,0
CCCCCC(=O)Nc1nc(C)c(-c2csc(Nc3cc(OC)ccc3OC)n2)s1,0,0,0,0,0,0
O=C(COC(=O)CNC(=O)C1CCCCC1)Nc1ccc2c(c1)OCCO2,0,0,0,33.8,0,0
CCc1nnc2n1N=C(c1ccc(-c3cc(Cl)ccc3Cl)o1)CS2,0,90,0,0,0,0
Cn1cccc1/C=N/n1c(-c2ccc(Cl)cc2Cl)n[nH]c1=S,0,76.6,0,0,0,0
CC1(C)CC(=O)C(C2C3=C(CC(C)(C)CC3=O)Oc3ccccc32)=C(O)C1 (centres undefined),0,0,0,17,0,0
COc1cccc(CNC(=O)CCC2CCCN(C(=O)c3cccc(Cl)c3)C2)c1 (centres undefined),0,0,0,0,0,0
Cn1cccc1/C=N/n1c(-c2ccc(Cl)cc2)n[nH]c1=S,0,65.6,0,0,0,0
C[C@H](NC(=O)c1ccco1)C(=O)NC1CCCCCC1,0,-,0,-,0,-
Cn1c(CN2CCN(C(=O)c3ccco3)CC2)nc2cc([N+](=O)[O-])ccc21,0,66.3,0,0,0,0
Cc1ccc(Cn2c(=N)n(CC(O)COc3ccccc3)c3ccccc32)cc1 (centres undefined),24,0,0,0,0,0
COc1ccc(NC(=O)CSc2nc3ccsc3c(=O)n2CCCCCC(=O)O)cc1,0,0,0,0,0,0
N=c1n(Cc2ccccc2)c2ccccc2n1CC(O)COc1ccccc1 (centres undefined),0,0,0,0,0,0
COc1cc(/C=C2\SC(=S)N(CC(=O)NC3=NCCS3)C2=O)cc(OC)c1OC,0,0,0,0,0,0
COc1cc(NCCCNC(C)C)c2nccc(C)c2c1,26,-,0,-,0,-
COc1nc(-c2ccccc2)ccc1-c1noc(-c2ccccc2)n1,0,0,0,0,0,0
CC(C)[C@H](NC(=O)c1ccccc1)C(=O)OCC(=O)c1ccc(S(=O)(=O)N2CCCCC2)cc1,0,-,0,34.7,0,0
CCOC(=O)C1=C(Cc2ccc(OC)cc2)C(=O)c2ccccc2C1=O,0,71,0,-,0,-
COc1ccc(C(=O)N2CCCC(C)(C(=O)NS(=O)(=O)C3CC3)C2)c(OC)c1 (centres undefined),0,-,0,-,0,-
Cc1ccc(N2CC(C(=O)OCc3ccccc3)CC2=O)cc1 (centres undefined),0,0,0,0,0,0
O=[N+]([O-])c1ccc(-c2cn3nc(-c4ccccc4)c(-c4ccccc4)nc3n2)cc1,0,0,-,0,0,0
O=C(Nn1c(O)c(C=C2N=c3ccccc3=N2)sc1=S)c1ccccc1,0,86,0,0,0,0
O=[N+]([O-])c1ccc(N/N=C/c2cccc(O)c2O)c(S(=O)(=O)N2CCOCC2)c1,0,0,0,0,0,0
Cc1ccc(-c2n[nH]c(=S)n2Cc2ccccc2)cc1,0,99.8,0,0,0,0
SMILES,CendR NRP1 mod,PHOSPHO1 inh,Rpn11 inh,CTSL1 counter,HNF4A DNA FP,TPT1 inhibitor
O=C(O)CCCNc1cc(N2CCC3(CC2)OCCO3)c2noc3c2c1C(=O)c1ccccc1-3,-,0,-,0,-,0
COc1cc(OC)c(OC)cc1/C=N/Nc1nc2ccccc2[nH]1,0,0,0,0,0,0
NC(=S)Nc1cc2ccccc2c2ccccc12,0,0,0,0,0,0
CC1CC(=O)Nc2ccc([N+](=O)[O-])cc2N1C (centres undefined),0,0,0,0,0,0
COc1ccc(N2CCN(CC(=O)c3c(C)n(C)c4ccc(OC)cc34)CC2)cc1,0,0,0,0,0,0
CCN(CC(=O)NCc1cccs1)S(=O)(=O)c1ccccc1Cl,0,-,0,0,0,0
Cn1c(-c2ccccc2)cc(=O)c2ccccc21,0,0,0,0,0,0
CCCCCCS(=O)[C@H]1CS(=O)(=O)C[C@@H]1S(=O)CCCCCC (some centres undefined),0,95.9,0,0,0,0
Cc1cc(N2CCCC2)ccc1NC(=O)COc1ccccc1,0,-,0,-,0,-
CC1CCC/C(=N\NC(=O)c2ccncc2)C1 (centres undefined),30,0,0,0,0,0
Cc1ccc(C)c(NC(=O)CN(C)C(=O)C2CCN(C(=O)Nc3ccccc3)CC2)c1,0,-,0,17,0,0
COc1cccc(CN(C)S(=O)(=O)c2ccc3c(c2)OCCO3)c1,19,-,0,-,0,-
O=C(O)c1ccc(COc2ccc(/C=N/NC(=O)c3cccs3)cc2)cc1,0,77,0,0,0,0
C=CCn1c(Cc2nc3ccccc3[nH]2)n[nH]c1=S,0,90,0,0,0,0
Cc1ccc(C(=O)N/C(=C/c2ccco2)C(=O)N2CCCCC2)cc1,0,0,0,0,0,0
Cc1ccc(C)c(S(=O)(=O)N2CCCN(C)CC2)c1,0,0,0,0,0,0
O=C(NCc1ccc(Cl)cc1)N1CCN(Cc2ccccc2)CC1,0,0,0,0,0,0
CCCn1c(N)c(N(CCOC)C(=O)c2cc(C)cc(C)c2)c(=O)[nH]c1=O,0,0,0,0,35,0
COc1ccc(C)cc1NC(=O)C(OC(=O)CNC(=O)c1cc(C)cc(C)c1)c1ccccc1 (centres undefined),0,0,0,0,0,0
O=C(CNC(=O)C1CCCCC1)OC(C(=O)c1ccccc1)c1ccccc1 (centres undefined),0,-,0,-,0,-
Cc1ccc(SC[C@H](c2ccccc2)N2CCN(CC(C)C)CCC2=O)cc1,33,0,0,-,0,-
Cc1[nH]c2ccccc2c1/C=N/Nc1ccccn1,-,0,-,-,-,-
Cc1ccc(C(=O)Nc2cccc(-c3cnc4ccccc4n3)c2)cc1,0,0,0,0,0,0
CC1(c2nnc(-c3ccc(F)cc3)o2)CC(c2ccncc2)=NO1 (centres undefined),-,-,-,0,-,0
Cc1ccc(S(=O)(=O)N2CCCN(C(=O)c3ccc(-n4cccn4)cc3)CC2)cc1,0,-,0,-,0,-
CCOc1ccc(NS(=O)(=O)c2ccc(N)cc2)cc1,0,0,0,0,0,0
CCOC(=O)C1=C(C)N=c2sc(=Cc3cc(Cl)c(OCC(=O)O)c(Cl)c3)c(=O)n2C1c1cccc(OC)c1 (centres undefined),0,-,-,-,97.2,-
COc1ccc(N2C(=O)[C@@H]3[C@H](C2=O)[C@H]2c4ccccc4C=CN2[C@@H]3C(=O)Nc2ccccc2)cc1,0,0,-,0,0,102.3
CC(=O)Nc1ccc2nc3c(=O)n(C)c(=O)n(C)c3nc2c1,42.2,0,0,0,0,0
